We go through 40 compounds from PubChem BioAssay (NCI).

This is part of a sample that, as a whole, favours compounds with a hit. Of some 83,000 tested, about 20% had one in any assay.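 Cells were grown in 96-well plates and exposed to the test compound at a single concentration for 48 hours; results are reported as percent growth, with values below 10 considered active.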 A number with no mark means an inactive call. Active and inactive are the calls of the source.

This test relates to OVCAR-4 ovarian. Briefly: NCI-60 one-dose screen, 48 h (100 = growth as untreated, 0 = no growth, -100 = all killed). The note with it: 10 µM unless noted.
Regarding `CC(C)(CO)N(CCO)CCO`, the growth was 110%.

As to `CCCCCCCCn1ccc2cc(NC(=O)Cn3cc(CN4CCCCCC4)nn3)ccc21`, the growth was 51%.

For the compound `COc1cc2cc(Oc3ccc(NC(=O)Nc4ccccc4)cc3)c(C)nc2cc1OCCN1CCCCC1`, the growth was 83.1%.

In the case of `CN1CCN(CCCOC(=O)c2c3c(n4ccccc24)C(=O)c2ncccc2C3=O)CC1`, the growth is -11.6% (active).

In the case of `Cc1ccc2[nH]c(-c3ccc(S(C)(=O)=O)cc3)c(/C=N/N=C(N)N)c2c1`, the growth was 90.7%.

For `COc1ccc(C/C(C)=C(\c2ccc(O)cc2)c2ccc(OCCN3CCCC3)cc2)cc1`, the growth was 104%.

Take `CC1(C)C2CC=C(/C=N/NC(=O)C3CCC(=O)N3)C1C2` (stereo not given): the growth is 101%.

On to `COc1ccc2cc(-c3ccc(-c4ccc(C(=N)N)s4)s3)ccc2c1`, for which the growth was -45.6% (active).

With `Cc1nc2sc(C(=O)Nc3ccccc3)c(N)c2cc1C(=O)/C=C/c1ccccc1`, the growth is 4.43% (active).

With `O=C1/C(=C/c2ccc(C(F)(F)F)cc2)COc2ccc(O)cc21`, the growth is 82.7%.

`Cc1[nH]c(C(=O)Nc2ccc(C(N)=O)cc2NC(C)C)c(Cl)c1Cl`: the growth was 92.4%.

As for `Oc1c(CN2CCCC2)cc(COCc2ccccc2)c2cccnc12`, the growth was 14.3%.

Consider `CCCCCCCC/C=C\CCCCCCCCOc1ccccc1CC(=O)NCC[N+]1(C)CCCCC1`, for which the growth was 34.1%.

On to `O=C1Nc2ccc(F)cc2/C1=C\c1nc(-c2ccccc2F)n2ccccc12`, for which the growth was 110%.

In the case of `CN(C)Cc1ccc(C(=O)Nc2ccc3ncnc(Nc4ccc(Oc5cccc(F)c5)c(Cl)c4)c3c2)cc1`, the growth was -24.4% (active).

With `CCNC(=O)Oc1ccc(/C(=C(/C)Cc2ccc(OC)cc2)c2ccc(OCCN3CCCC3)cc2)cc1`, the growth was 74.1%.

As to `Cc1cscc(C)c1=S`, the growth is 113%.

As for `CC(=O)N/C(=C1/OC(C(O)C(O)C(O)CO)CN1C)[P+](c1ccccc1)(c1ccccc1)c1ccccc1` (stereo not given), the growth was 97.2%.

With `COC(=O)c1c2c(n3ccc(C)cc13)C(=O)c1ccccc1C2=O`, the growth is 81.7%.

As to `COc1cc2nc(Nc3cccc(F)c3)nc(Nc3cc(C)[nH]n3)c2cc1OC`, the growth is -88.2% [20 µM] (active).

For `CC1=CCC[C@@H]2C1(C)CC[C@H](C)[C@@]2(C)CC1=CC(=O)C(SC(C)(C)C)=CC1=O` (stereo not given in full), the growth was 88.5%.

In the case of `O=C(/C=C/c1cccc(Cl)c1)c1cccc(OCCCCOc2cccc(C(=O)/C=C/c3cccc(Cl)c3)c2)c1`, the growth was 93.3%.

Regarding `CCCNc1nc2ccccc2c2c(=O)c3cccc(Cl)c3sc12`, the growth is 81.9%.

As to `COc1cccc(Nc2ccnc3[nH]c4ccc([N+](=O)[O-])cc4c23)c1`, the growth was 27.2%.

On to `CCOC(=O)CSc1nc2sc3c(c2c(=O)n1-c1ccc([N+](=O)[O-])cc1)CCCCC3`, for which the growth was 31%.

Consider `COc1cccc2c(N=NC(=O)c3ccc(S(N)(=O)=O)cc3)c(O)[nH]c12`, for which the growth is 96.8%.

As for `Clc1nccc2c(-c3csc(-c4c[nH]c5ccccc45)n3)c[nH]c12`, the growth was 68.9%.

In the case of `COc1cc(/C=N/Nc2ccccc2F)cc(OC)c1OC`, the growth was 92.3%.

As for `COc1ccc2c(c1)c(-c1nc(-c3cn(C)c4ncccc34)cs1)cn2CCO`, the growth is 45.5%.

In the case of `CS(=O)(=O)Cc1cnc(C2OCCO2)s1`, the growth is 100%.

Take `COc1ccc(Nc2ncc(C(N)=O)c(NCCCNC(=O)C3CCC3)n2)cc1`: the growth was 81%.

With `N#C/C(=C\c1ccc(-c2ccc(Cl)cc2)o1)c1ccc(Cl)cc1`, the growth was -14.1% (active).

For the compound `COc1cc(C(=O)/C=C/c2c(-c3cccs3)nc3ccccn23)cc(OC)c1OC`, the growth is 13.1%.

Regarding `Fc1ccc(CNc2c3ccccc3nc3ccccc23)cc1`, the growth was 33.2%.

For the compound `COc1cc(Nc2c3ccc(Cl)cc3nc3ccc(OC)cc23)c2ncccc2c1`, the growth is 20.3%.

`COc1cc(C2Cc3ncccc3-c3[nH]c(=O)c4cccnc4c32)cc(OC)c1OC` (stereo not given): the growth was 58%.

Take `CCc1ccc(CCC(=O)Nc2ncc(Cc3ccc(Cl)cc3)s2)o1`: the growth is 63.8%.

Take `N#Cc1c(-c2ccccc2)nc2c(c(-c3ccccc3)nn2-c2ccccc2)c1-c1ccc(N2CCOCC2)cc1`: the growth is 103%.

As for `COc1ccc(NC(=O)c2ccc(C(=O)Nc3ccc(OC)cc3OC)cc2)c(OC)c1`, the growth was 88.2%.

As to `CCN=C1C=CC(=C(c2ccc(N(C)C)cc2)c2ccc(N(C)C)cc2)c2ccccc21`, the growth was 16.3%.
